# Test results as given in PubChem BioAssay (NCATS).
# Several values for one entry are separate records, joined by “and”; a condition that tells them apart may be missing. Identical values can stand only once. Values without a mark were called inactive. Records with an inconclusive call do not appear. Where a call stands in place of a potency, no number is given. Activity calls are given as the source filed them. Unless noted, the call rests on the fitted dose curve; in most records, active means well fitted curve in the direction sought with a large enough effect; inconclusive means small, poorly fitted or top-dose-only effect, or another doubt; inactive means no such curve, though single readings can be large; an effect the other way counts as inactive or inconclusive.
# Key:
# [1] = target: Tyrosine-protein kinase Yes (Homo sapiens) (UniProt P07947); assay: qHTS for small molecule inhibitors of Yes1 kinase: Primary Screen (AID 686947); conditions: Yes1 kinase biochemical qHTS inhibition; series mostly up to 76.9 µM; further: nearly all actives have a fitted effect of over 60% in size; further: potency means the concentration at half of the fitted maximal effect
# How it was run: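 ADP-Glo luminescence reports ADP formed by 4 nM Yes1 phosphorylating poly(E4Y) (0.3 mg/mL) with 0.1 mM ATP for 60 min at room temperature, following 20 min compound preincubation; normalised between DMSO wells with and without enzyme.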
# [2] = qHTS for small molecule inhibitors of Yes1 kinase: Counter Assay (AID 686950); conditions: series mostly up to 76.9 µM;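 further: no kinase present so only ADP-Glo detection of a fixed ADP amount is tested; luminescence from ADP-Glo reporting ADP in a fixed ATP and ADP mixture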
# How it was run: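 Measuring interference with ADP-Glo, the assay ran 60 min at room temperature on an ATP/ADP mix lacking enzyme. Values were normalized to ATP-plus-ADP (maximum) and ATP-only (minimum) DMSO controls.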
# [3] = qHTS assay for environmental chemicals that activate the Aryl hydrocarbon Receptor (AhR) signaling pathway (AID 651777); conditions: 1A2-DRE human hepatoma cells, luciferase, 24 h; stronger effect = higher value; further: nearly all actives have a fitted effect of over 15% in size
# How it was run: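 Human hepatoma 1A2-DRE cells, stably carrying a dioxin response element and CYP1A2 promoter driving luciferase, were exposed to compounds for 24 hr at 37 C and 5% CO2. Luciferase signal was then read after 30 min One-Glo at room temperature.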
# [4] = target: Peroxisome proliferator-activated receptor alpha (Homo sapiens) (UniProt Q07869); assay: qHTS assay for small molecule agonists of the peroxisome proliferator-activated receptor alpha (PPARalpha) signaling pathway (AID 651778); conditions: PathHunter PPARalpha complementation, chemiluminescence, 6 h; stronger effect = higher value
# How it was run: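 Cells plated at 2,000/well and held overnight at 37 C, 5% CO2, then compound added by pin tool for 6 hr; after PathHunter detection reagent and 60 min at room temperature, chemiluminescence from enzyme complementation was read.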
# [5] = target: Nuclear receptor ROR-gamma (Homo sapiens) (UniProt P51449); assay: qHTS assay for small molecule antagonists of the retinoid-related orphan receptor gamma (ROR-gamma) signaling pathway (AID 651802); conditions: ROR-gamma antagonist cell reporter assay; series mostly up to 92.2 µM;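 further: CHO cells with doxycycline-induced ROR-gamma expression; nearly all actives have a fitted effect of over 60% in size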
# How it was run: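 Steps: cells dispensed; compound or DMSO transferred by pin tool; doxycycline added to induce the ROR response element-driven luciferase; plates held 16hr at 37C; ONE-Glo added and luminescence measured.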
# [6] = qHTS assay for small molecule agonists of the antioxidant response element (ARE) signaling pathway measured by Nrf2-dependant transcriptional activity (AID 720636; active means well fitted curve in the direction sought with a large enough effect in the repeat runs; an effect the other way counts as inactive or inconclusive); conditions: ARE-luc HepG2, Nrf2 luciferase reporter, 16 h; series mostly up to 92.4 µM
# How it was run: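 ARE-luc HepG2 cells carrying an Nrf2-responsive luciferase reporter were plated in medium with 1% dialyzed FBS, left 6 hr at 37 C to attach, then exposed to compound for 16 hr. Luciferase luminescence was read after ONE-Glo addition.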
# Tyrosine-protein kinase Yes (Homo sapiens), sequence (P07947 whole entry, looked up): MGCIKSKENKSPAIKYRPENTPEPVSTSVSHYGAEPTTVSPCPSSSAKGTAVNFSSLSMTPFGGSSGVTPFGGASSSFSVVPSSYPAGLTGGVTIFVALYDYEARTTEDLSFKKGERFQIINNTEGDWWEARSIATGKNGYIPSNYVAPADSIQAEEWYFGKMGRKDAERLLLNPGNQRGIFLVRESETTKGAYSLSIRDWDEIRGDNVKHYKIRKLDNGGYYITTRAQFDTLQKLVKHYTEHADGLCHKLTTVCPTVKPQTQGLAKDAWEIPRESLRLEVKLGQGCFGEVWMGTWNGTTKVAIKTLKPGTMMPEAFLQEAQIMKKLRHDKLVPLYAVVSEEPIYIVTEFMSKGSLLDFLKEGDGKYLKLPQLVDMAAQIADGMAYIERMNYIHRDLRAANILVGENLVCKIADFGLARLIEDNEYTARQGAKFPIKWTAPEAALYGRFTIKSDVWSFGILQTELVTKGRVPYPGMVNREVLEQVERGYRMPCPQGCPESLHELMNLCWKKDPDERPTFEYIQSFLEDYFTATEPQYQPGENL
# Peroxisome proliferator-activated receptor alpha (Homo sapiens), sequence (Q07869 whole entry, looked up): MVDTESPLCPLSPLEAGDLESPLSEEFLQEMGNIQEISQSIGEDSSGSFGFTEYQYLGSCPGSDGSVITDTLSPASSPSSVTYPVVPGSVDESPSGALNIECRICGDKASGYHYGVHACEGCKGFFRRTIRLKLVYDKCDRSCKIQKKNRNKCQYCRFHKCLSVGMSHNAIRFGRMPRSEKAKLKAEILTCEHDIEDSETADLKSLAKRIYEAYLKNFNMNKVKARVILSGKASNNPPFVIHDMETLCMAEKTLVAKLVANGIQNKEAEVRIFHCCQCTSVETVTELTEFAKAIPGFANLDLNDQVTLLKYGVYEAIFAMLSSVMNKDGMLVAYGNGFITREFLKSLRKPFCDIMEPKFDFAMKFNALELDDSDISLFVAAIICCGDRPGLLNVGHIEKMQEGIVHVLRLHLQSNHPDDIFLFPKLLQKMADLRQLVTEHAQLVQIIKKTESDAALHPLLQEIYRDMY
# Nuclear receptor ROR-gamma (Homo sapiens), sequence (P51449 whole entry, looked up): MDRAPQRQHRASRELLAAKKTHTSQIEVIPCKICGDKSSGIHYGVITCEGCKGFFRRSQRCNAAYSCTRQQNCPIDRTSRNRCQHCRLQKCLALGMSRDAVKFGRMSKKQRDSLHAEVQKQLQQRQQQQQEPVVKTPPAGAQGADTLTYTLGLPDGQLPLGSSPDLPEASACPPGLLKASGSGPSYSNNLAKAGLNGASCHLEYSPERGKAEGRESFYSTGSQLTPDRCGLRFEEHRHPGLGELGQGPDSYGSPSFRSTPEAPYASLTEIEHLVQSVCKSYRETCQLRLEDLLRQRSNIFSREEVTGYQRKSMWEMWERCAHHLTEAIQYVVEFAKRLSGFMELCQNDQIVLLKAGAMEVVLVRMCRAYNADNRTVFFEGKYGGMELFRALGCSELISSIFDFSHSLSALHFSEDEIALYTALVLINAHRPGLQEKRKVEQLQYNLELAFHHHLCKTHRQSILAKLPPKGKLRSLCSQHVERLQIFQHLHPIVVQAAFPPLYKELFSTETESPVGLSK
structure (smiles),measurement,setting,value
NC(=O)c1ccc(N(C(N)=O)c2c(F)cccc2F)nc1-c1ccc(F)cc1F,Potency,[1],inactive
same,outcome,[2],inactive
CCC(=O)N1CCN(c2ccc(-n3c(=O)ccc4cnc5ccc(-c6cnc7ccccc7c6)cc5c43)cc2C(F)(F)F)CC1,Potency,[1],inactive
same,outcome,[2],inactive
O=C(Nc1cccc(Cl)c1)Nc1ncc(CCNc2ncnc3ccsc23)s1,Potency,[1],inactive
same,outcome,[2],inactive
CC1=C[C@@H]2[C@@H]([C@@H](O)C[C@@]3(C)[C@H]2C[C@@H](C)[C@]3(O)C(=O)CO)[C@@]2(C)Cc3cnn(-c4ccccc4)c3C=C12,Potency,[1],inactive
same,outcome,[2],inactive
O=C(O)c1ccc(O)c2ncc(N3CCOCC3)cc12,Potency,[1],inactive
same,outcome,[2],inactive
O=C1Nc2ccc(I)cc2C1=Cc1cc(Br)c(O)c(Br)c1,Potency,[1],5820 nM (active)
same,outcome,[2],inactive
CCc1cc(-c2n[nH]c(C)c2-c2ccc3c(c2)OCCO3)c(O)cc1O,Potency,[1],4340 nM (active)
same,outcome,[2],inactive
O=C1C(CCC(O)c2ccc(F)cc2)C(c2ccc(O)cc2)N1c1ccc(F)cc1 (stereo unspecified),Potency,[1],inactive
same,outcome,[2],inactive
CCCCc1ccc(NS(=O)(=O)c2ccc(C)c(C(=O)N3CCN(c4cccc(C)c4C)CC3)c2)cc1,Potency,[1],inactive
same,outcome,[2],inactive
CNC(=O)c1cc(Oc2ccc(NC(=O)Nc3ccc(Cl)c(C(F)(F)F)c3)c(F)c2)ccn1,Potency,[1],4870 nM (active)
same,outcome,[2],inactive
COc1ccc(CCN(C)CCCOc2ccc(S(=O)(=O)c3[nH]c4ccccc4c3C(C)C)cc2)cc1OC,Potency,[1],inactive
same,outcome,[2],inactive
CNC(=O)c1cc(COc2nnc(Nc3ccc(Cl)cc3)c3ccoc23)ccn1,Potency,[1],inactive
same,outcome,[2],inactive
COc1nc(C)cnc1NS(=O)(=O)c1cccnc1-c1ccc(-c2nnco2)cc1,Potency,[1],inactive
same,outcome,[2],inactive
COc1cc2ncn(-c3cc(OCc4ccccc4S(C)(=O)=O)c(C#N)s3)c2cc1OC,Potency,[1],232 nM (active)
same,outcome,[2],inactive
CN(C)CCCNC(=O)c1ccc(-c2cc(O)c3ncccc3c2)cc1,Potency,[1],38700 nM (active)
same,outcome,[2],inactive
Cc1cccc(Nc2nc(N[C@@H]3CCCC[C@H]3N)ncc2C(N)=O)c1,Potency,[1],387 nM (active)
same,outcome,[2],inactive
Cc1csc(-c2nnc(Nc3ccc(Oc4ncccc4-c4ccnc(N)n4)cc3)c3ccccc23)c1,Potency,[1],inactive
same,outcome,[2],inactive
COc1cccc(OC)c1-c1cc(C(=O)NC2(C(=O)O)C3CC4CC(C3)CC2C4)nn1-c1ccnc2cc(Cl)ccc12 (stereo unspecified),Potency,[1],inactive
same,outcome,[2],inactive
COc1ccc2c(c1)CC[C@H]1[C@@H]2CC[C@]2(C)[C@@H](NCCCCCCN3C(=O)C=CC3=O)CC[C@H]12,Potency,[1],inactive
same,outcome,[2],inactive
C[C@@H]1C[C@H]2[C@@H]3CCC4=CC(=O)C=C[C@]4(C)[C@@]3(F)[C@@H](O)C[C@]2(C)[C@@]1(O)C(=O)CO,activation,[3],-0.0369% and 0.315%
same,max response,[4],-0.146% and 1.68%
same,outcome,[5],inactive
same,outcome,[6],inactive
Cc1ccc(C(=O)N(CCCN)[C@@H](c2nc3cc(Cl)ccc3c(=O)n2Cc2ccccc2)C(C)C)cc1,Potency,[1],inactive
same,outcome,[2],inactive
COc1cc2nccc(Oc3ccc(NC(=O)Nc4cc(C)on4)c(Cl)c3)c2cc1OC,Potency,[1],772 nM (active)
same,outcome,[2],inactive
COc1cc2c(cc1OC)CC(=O)N(CCCN(C)C[C@H]1Cc3cc(OC)c(OC)cc31)CC2,Potency,[1],inactive
same,outcome,[2],inactive
Cc1nn(Cc2ccccc2Cl)c(C)c1CN(C)CC(O)COc1ccc(Cl)cc1 (stereo unspecified),Potency,[1],inactive
same,outcome,[2],inactive
CCOC(=O)[C@@H](N)CCC(=O)N[C@@H](CSCc1ccccc1)C(=O)N[C@@H](C(=O)OCC)c1ccccc1,Potency,[1],inactive
same,outcome,[2],inactive
CC(C)C[C@H](NC(=O)c1cc2ccccc2s1)C(=O)N1CCN(C(=O)[C@H](CO)NS(=O)(=O)c2ccc(Cl)cc2Cl)CC1,Potency,[1],inactive
same,outcome,[2],inactive
Cn1cc(-c2ccc3nnc(Sc4ccc5ncccc5c4)n3n2)cn1,Potency,[1],inactive
same,outcome,[2],inactive
COc1c(C)cnc(Cn2cnc3c(Cl)nc(N)nc32)c1C,Potency,[1],inactive
same,outcome,[2],inactive
CCC=CC[C@H]1C(=O)CC[C@@H]1CC(=O)OC,Potency,[1],inactive
same,outcome,[2],inactive
O=C(Nc1ccc(OC(F)(F)F)cc1)c1sccc1NCc1ccnc2ccccc12,outcome,[2],inactive
Cc1ccc(NC(=O)c2ccc(CN3CCN(C)CC3)cc2)cc1Nc1nc(-c2cccnc2)cs1,Potency,[1],345 nM (active)
same,outcome,[2],inactive
CCCCOCCOc1nc(-c2ccc(C(=O)O)c(F)c2)sc1C,outcome,[2],inactive
OCCn1cc(-c2ccc3c(c2)CCC3=NO)c(-c2ccncc2)n1,Potency,[1],inactive
same,outcome,[2],inactive
